Out of some 360,000 compounds screened, about 25,000 (6.9%) were called active. Roughly 9% stayed inconclusive and do not appear here. The sample as a whole holds a higher share of actives than the screen did. A number with no mark means an inactive call. Calls come from the whole dose curve; as a rule, active = well fitted inhibition curve with a large enough effect; inconclusive = small, poorly fitted or top-dose-only effect; inactive = flat fitted curve, though single readings scatter.
biological target: Luciferin 4-monooxygenase (Photinus pyralis) (UniProt P08659); experiment: qHTS profiling assay for firefly luciferase inhibitor/activator using purifed enzyme and Km concentrations of substrates (counterscreen for miR-21 project); details: purified FLuc, luminescence inhibition; series mostly up to 57.5 µM; activity change, negative = inhibition: at the top concentration; note: nearly all actives have a fitted effect of over 55% in size;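 for activity change, negative = inhibition: plate controls were vehicle for no effect and reference inhibitor for full effect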
Sequence (P08659 whole entry, looked up): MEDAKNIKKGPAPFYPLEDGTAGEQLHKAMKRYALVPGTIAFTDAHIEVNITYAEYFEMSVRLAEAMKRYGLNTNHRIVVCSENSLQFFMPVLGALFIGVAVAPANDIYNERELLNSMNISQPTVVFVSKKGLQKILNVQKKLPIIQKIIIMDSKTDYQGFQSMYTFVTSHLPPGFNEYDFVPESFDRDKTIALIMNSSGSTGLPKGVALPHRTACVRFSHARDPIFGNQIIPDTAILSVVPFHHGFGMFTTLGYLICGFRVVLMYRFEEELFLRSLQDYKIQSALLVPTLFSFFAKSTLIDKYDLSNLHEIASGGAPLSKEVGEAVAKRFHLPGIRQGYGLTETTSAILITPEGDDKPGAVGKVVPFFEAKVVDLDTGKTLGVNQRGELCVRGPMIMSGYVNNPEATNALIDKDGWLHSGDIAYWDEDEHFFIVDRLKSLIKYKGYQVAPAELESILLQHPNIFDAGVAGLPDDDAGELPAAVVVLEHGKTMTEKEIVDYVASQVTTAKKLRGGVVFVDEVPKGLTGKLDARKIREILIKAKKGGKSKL
Outline: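 Biochemical qHTS of compounds, final roughly 60 µM downward over six points, against 10 nM purified firefly luciferase using Km concentrations of substrates (10 uM D-luciferin, 10 uM ATP) in Tris acetate pH 7.5 buffer; luminescence output.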
Potency is the fitted concentration of half-maximal effect.

Structure (SMILES)	activity change, negative = inhibition [%]	Potency
CCCc1cc(=O)oc2cc(OCC(=O)Nc3ccc(CN4CCOCC4)cc3)c(Cl)cc12	0.442	–
Cn1c(CNC(=O)C(C)(C)C)nc2ccccc21	-0.0419	–
COc1ccc(CCNCc2c(-c3ccccc3)n(C)c3ccccc23)cc1	-0.95	–
Cc1ccc(NC(=S)NCCc2ccc(Cl)cc2)c(C)c1	-4.33	–
O=C(Nc1ccc(OC(F)(F)F)cc1)c1cc2c(=O)n3ccccc3nc2s1	1.26	–
Cc1nnc(N2CCCC(C(=O)NCCN(C)C)C2)c2nn(-c3ccccc3)c(C)c12 (centres undefined)	-2.09	–
O=C(NC(Nc1nc2ccc([N+](=O)[O-])cc2s1)(C(F)(F)F)C(F)(F)F)c1ccccc1	-0.0039	–
CCC(=O)Nc1ccc2c(c1)nc(CCN1CCN(c3ccccn3)CC1)n2C	0.231	–
O=C1CC(c2ccccc2)=NN1c1ccc([N+](=O)[O-])cc1	–	13.5 µM (active)
O=C(O)c1ccccc1NC(=O)c1ccccc1-c1ccccc1C(=O)O	-3.24	–
COc1cc(NC(=O)Cn2c(=O)n(Cc3ccco3)c(=O)c3oc4ccccc4c32)cc(OC)c1	-1.65	–
Cc1c(-c2nsc(NC(=O)c3cccc(Cl)c3)n2)nnn1-c1ccccc1C(F)(F)F	–	12 µM (active)
CN(C)c1ccc(C=C2C(=O)OC3(CCCC3)OC2=O)cc1	–	23.9 µM (active)
CC(=O)c1ccc2c(c1)OCCOCCOc1ccc(C(C)=O)cc1OCCOCCO2	-0.182	–
COc1ccc2cc(C3=CC(=O)C[C@H](c4ccc5c(c4)OCO5)C3)ccc2c1	3.7	–
CC(=O)N/N=C/c1cc2c(cc1[N+](=O)[O-])OCO2	0.319	–
Cc1ccc2nc(Nc3ccccc3)cc(C)c2c1	–	23.9 µM (active)
Cc1cccc(NC(=S)NC(=O)c2ccc(Br)o2)c1	–	19 µM (active)
COc1ccc(C(F)(F)F)cc1NC(=O)c1sc2nc(-c3cccs3)ccc2c1N	-1.38	–
COc1ccc(S(=O)(=O)N2CCN(c3ccc(F)cc3)CC2)cc1-c1noc(C)n1	-4.3	–
CN1CCN(CC(=O)Nc2cccc([N+](=O)[O-])c2)CC1	1.74	–
O=[N+]([O-])c1ccc2c(c1)C(N1CCOCC1)/C(=C/C1(O)CCCCC1)O2 (centres undefined)	-4.29	–
CC(=O)c1cccc(NC(=S)N2CCN(S(C)(=O)=O)CC2)c1	-1.09	–
O=C(NCc1cccs1)C1CCN(S(=O)(=O)c2ccc3c(c2)OCCO3)CC1	1.65	–
COc1ccc(C)cc1-n1c(-c2ccc(C)cc2)cc2c1CC(C)(C)CC2=O	5.93	–
CCCC(=O)NC(=S)Nc1ccc(CN2CCOCC2)cc1	0.646	–
NS(=O)(=O)c1ccc(CCNC(=O)CCCCCn2c(=O)[nH]c3ccccc3c2=O)cc1	-7.29	–

Structure (SMILES)	activity change, negative = inhibition [%]	Potency
COc1ccccc1N(CC(=O)N/N=C(\C)c1ccccc1O)S(=O)(=O)c1ccc(C)cc1	3.81	–
CC(=O)N/C(=C/c1ccc(OC(F)F)cc1)C(=O)O	-0.154	–
COc1ccc(NC(=O)C(Br)C(C)C)cc1 (centres undefined)	-4.38	–
COc1ccccc1-c1cnn2c(N3CCOCC3)cc(C)nc12	–	6.01 µM (active)
c1ccc2c(c1)OCCOCCOCCO2	0.575	–
O=C(O)Cc1ccc(NC(=O)Nc2cccc3ccccc23)cc1	-15.7	–
O=C(O)/C=C/C(=O)NNc1ccc([N+](=O)[O-])cc1	-2.77	–
CCOc1ccc(C(=O)CCC(=O)Nc2ccncc2)cc1	-4.1	–
C/C(=N\Nc1nc2ccccc2[nH]1)c1cccs1	–	2.69 µM (active)
CC(=O)Nc1ccc(S(=O)(=O)NC2(C(F)(F)F)C(=O)NC(C)=C2C#N)cc1 (centres undefined)	-3.82	–
CCc1nn(CC(=O)N2CCN(c3ccc(Cl)cc3)CC2)c(=O)c2cc3occc3n12	-18.2	–
CCc1cccc(NC(=O)CCC(=O)O)c1	-1.25	–
COc1ccc(Br)cc1CNC(=O)c1cc(=O)[nH]c2ccc(S(=O)(=O)N3CCCC3)cc12	-0.37	–
Cc1occc1-c1nnc(SCC(=O)NC2CCCCC2)o1	0.886	–
COCCN(C(=O)CC1CCCCC1)c1c(N)n(CC(C)C)c(=O)[nH]c1=O	0.775	–
CN(Cc1ccccc1)CC(O)COc1ccc(CNCc2cc3ccccc3s2)cc1 (centres undefined)	-0.152	–
CN(C)S(=O)(=O)c1cccc(NC(=O)COC(=O)C2(c3ccccc3F)CCCC2)c1	3.61	–
CCOc1ccc(/C(O)=C2\C(=O)C(=O)N(c3ccc(OC)cc3)C2c2ccccc2[N+](=O)[O-])cc1 (centres undefined)	–	8.49 µM (active)
CCc1ccc(NC(=O)CN2C(=O)C(c3ccccc3)=NC23CCCCCC3)cc1	-7.02	–
CSc1nnc(-c2ccc(C(F)(F)F)cn2)o1	-12.7	–
COc1cc(C(=O)Nc2ccc(OCc3cc(=O)n4ccc(C)cc4n3)cc2)cc(OC)c1OC	-2.02	–
Cc1cnc(CN(C)C(=O)C2CCC(=O)N(CCc3cccc(F)c3)C2)[nH]1 (centres undefined)	0.959	–
Cc1cc(C(=O)Nc2nnc(C3CC3)s2)c(C)s1	–	13.5 µM (active)
CCN(CC)c1ccc(/C=N/NC(=O)CNC(=O)c2cccs2)cc1	–	23.9 µM (active)
N#Cc1ccc(-c2cccs2)nc1SCc1ccc(Br)cc1	-2.78	–
Cc1nnc(SCC(=O)N2CCN(c3ccccc3)CC2)n1-c1ccccc1	1.26	–
Cc1noc(C)c1C(=O)Nc1ccccn1	20.3	–

From PubChem BioAssay AID588342 (National Center for Advancing Translational Sciences (NCATS), 2011)
